MITF inh – MITF inhibitors, primary screen, biochemical, AlphaScreen, human. Microphthalmia-associated transcription factor (Homo sapiens), O75030. AlphaScreen MITF homodimerization, bead proximity signal. inhibition, % at 2.6 µM. 0.91% of 650,000 active; in the data active = inhibition above about 50%;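 also: 0% = vehicle wells with protein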
GPR151 activ – activators of human GPR151, primary screen, cell-based, PathHunter beta-arrestin, luminescence. activation, % at 11.2 µM. PathHunter beta-arrestin GPR151 cells. 1% of 650,000 active. G-protein coupled receptor 151 (Homo sapiens), Q8TDV0; in the data active = activation above about 4.9%;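 also: 0% = median of compound wells and 100% = cells with positive control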
Target sequence (Q8TDV0 whole entry, looked up): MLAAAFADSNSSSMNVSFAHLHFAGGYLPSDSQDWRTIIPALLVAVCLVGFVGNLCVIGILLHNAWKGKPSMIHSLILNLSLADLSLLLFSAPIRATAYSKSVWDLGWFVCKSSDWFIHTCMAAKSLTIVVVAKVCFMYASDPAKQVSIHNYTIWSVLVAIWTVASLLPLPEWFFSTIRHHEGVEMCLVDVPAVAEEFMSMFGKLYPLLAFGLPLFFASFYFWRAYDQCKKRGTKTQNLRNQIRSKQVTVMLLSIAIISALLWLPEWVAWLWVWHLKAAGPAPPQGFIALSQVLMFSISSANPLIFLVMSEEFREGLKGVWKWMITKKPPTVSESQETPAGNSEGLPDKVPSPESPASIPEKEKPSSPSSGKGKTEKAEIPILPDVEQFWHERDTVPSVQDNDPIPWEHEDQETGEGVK
TEAD-YAP inh – TEAD-YAP interaction inhibition, primary screen, TEAD-YAP interaction inhibitor project, luminescence, HEK-TIYL cells; TEAD-Gal4/YAP UAS-luciferase luminescence; inhibition, % at 9.12 µM; 1.4% of 640,000 active; AID 1259422, 2018; in the data active = inhibition above about 32%;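 also: 0% = median of test compound wells and 100% = reference inhibitor wells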
FBW7 act – FBW7 E3 ligase activators, primary screen, biochemical, AlphaScreen, human; F-box/WD repeat-containing protein 7 (Homo sapiens), Q969H0; AlphaScreen FBW7–phospho-cyclin E peptide binding, activator screen; normalized activity (activation), % at 26.1 µM; 0.13% of 650,000 active; in the data active = normalized activity above about 1.9%;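 also: purified mutant Fbw7 with reduced substrate affinity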
MITF confirm – MITF inhibitors, retest of hits, confirmation, biochemical, AlphaScreen, triplicate; shares compounds with MITF inh; AlphaScreen MITF homodimerization, biotin/His-MITF beads; inhibition, % at 2.6 µM; 16% of 4,700 active;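 active = inhibition above a cutoff derived from the DMSO control wells, cut at about 28% in these data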;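 also: 0% = MITF dimer wells with DMSO only; inhibitors lower the bead chemiluminescence by keeping MITF from dimerizing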
AS interf ctr – AlphaScreen optical interference compounds, counter-screen for MITF inhibitor project, biochemical, triplicate. LysRS AlphaScreen counterscreen, signal interference. AID 1259376, 2018. inhibition, % at 2.6 µM. shares compounds with MITF inh. 7.6% of 4,700 active;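 active = inhibition above a cutoff derived from the DMSO control wells, cut at about 30% in these data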
* = called active by the depositor; nt = not tested or not shown. Hits are enriched below; roughly 3.5% of the tested compounds scored in any of these assays.

SMILES	MITF inh	GPR151 activ	TEAD-YAP inh	FBW7 act	MITF confirm	AS interf ctr
COc1cccc(CN2CCN(Cc3ccccn3)CC2)c1	51.4*	-0.8	5.7	-0.1	-2.4	-7.7
CCOC(=O)c1c(-c2ccc(C)o2)csc1NC(=O)CN1CCCCC1C (centres undefined)	56.5*	0.4	4.6	-0.4	1.5	39.3*
COc1cc(CN2CCN(c3ccccn3)CC2)ccc1O	53.7*	-2.0	0.8	0.1	-3.4	2.5
COc1ccc(C/C(C)=N/Nc2nc3ccccc3[nH]2)cc1	67.0*	-0.5	-44.9	0.4	15.6	37.6*
Cc1ccc2nc(-c3ccccc3)nc(N3CCOCC3)c2c1	2.8	-0.9	-2.7	-0.1	nt	nt
O=C(NC1CCCCC1)N(CCO)Cc1cc2cc3c(cc2[nH]c1=O)OCO3	-2.0	-1.5	3.1	-0.2	nt	nt
CC(C)NCC(O)COc1ccc2c(c1)CCC2 (centres undefined)	-7.8	-1.9	22.6	0.1	nt	nt
O=C(Cn1c(-c2ccccc2Cl)nc2ccccc2c1=O)Nc1ccc(F)c(Cl)c1	8.2	0.0	6.9	-0.1	nt	nt
Fc1ccccc1NC(=S)NCCN1CCOCC1	20.2	-0.3	-2.5	0.5	nt	nt
ClC1(Cl)CC1CSc1n[nH]c(-c2ccccc2)n1 (centres undefined)	2.6	-0.7	-51.4	0.1	nt	nt
Cc1cc(OCCN2CCN(Cc3ccccc3)CC2)ccc1[N+](=O)[O-]	81.8*	-0.7	-2.1	0.1	0.0	-2.0
CCN(Cc1ccccc1)C(=O)Cn1ncc2c1-c1ccccc1OC2	1.0	0.1	9.4	-0.1	nt	nt
Fc1cc(-c2ccnc(Nc3ccc(-n4cnc(-c5ccc(Cl)cn5)n4)cc3)n2)cc(N2CCOCC2)c1	13.2	0.8	5.5	0.1	nt	nt
CN1/C(=C/C(=O)C2CCC2)Sc2ccccc21	9.3	-3.7	-34.8	0.0	nt	nt
CNC(=O)c1ccccc1Nc1cc(Nc2ccc(OC3CCN(C)CC3)cc2OC)ncc1C(F)(F)F	14.2	0.3	73.8*	0.0	nt	nt
CC1=CC(=C2C(=O)NC(=S)NC2=O)C=C(C)O1	-14.0	-0.4	2.0	0.3	nt	nt
Cc1ccc(S(=O)(=O)N2CCCC2CNC(=O)C(=O)NC2CCCCCC2)cc1 (centres undefined)	2.6	0.5	9.8	-0.2	nt	nt
Cc1cccc(N(C)c2nc3ccccc3n3c(C)nnc23)c1	6.9	0.0	6.1	-0.1	nt	nt
O=C(/C=C/c1ccc2c(c1)OCO2)CC1(O)C(=O)N(Cc2ccccc2)c2ccccc21 (centres undefined)	68.3*	0.0	15.5	0.2	5.5	14.4
O=C(CSc1cn(CCNC(=O)c2cccc(C(F)(F)F)c2)c2ccccc12)Nc1ccc(Br)cc1	1.4	-1.0	-5.6	-0.2	nt	nt
O=C1Nc2ccccc2/C1=C/c1nc2ccccc2c(=O)n1-c1cccc([N+](=O)[O-])c1	8.6	0.6	17.1	-0.3	nt	nt
O=C1c2ccc(-c3nc4ccccc4c(=O)o3)cc2C(=O)N1c1ncc([N+](=O)[O-])s1	55.6*	0.7	1.1	0.2	-9.7	-7.2
O=C1CN(S(=O)(=O)c2ccc(Br)cc2)c2ccccc2N1	-6.9	0.4	-1.5	-0.1	nt	nt
CC(C)CCN1NC2(CCCCC2)NC1=S	65.3*	-1.2	-6.0	0.5	2.8	14.6
Cc1cccc(-n2nc([N+](=O)[O-])c(=Nc3ccc(F)cc3)n2O)c1	72.2*	-0.6	-14.9	-0.2	8.8	6.2
SMILES	MITF inh	GPR151 activ	TEAD-YAP inh	FBW7 act	MITF confirm	AS interf ctr
O=C(NCCNCc1cccs1)c1ccc(F)cc1	55.3*	-0.8	6.9	0.2	-5.0	17.4
COc1cccc(CN2CCN(Cc3cc(OC)c(OC)cc3[N+](=O)[O-])CC2)c1	76.2*	-0.4	6.9	-0.1	10.7	19.6
CC(=O)NCCC(=O)Nc1ccc(C)cc1	-2.7	-1.8	-0.7	-0.1	nt	nt
CCOc1cc(CN2CCN(Cc3ccco3)CC2)ccc1OC	45.1	1.3	-12.4	-0.2	nt	nt
CCCOC(=O)c1ccc(N2COc3ccc4c(C)cc(=O)oc4c3C2)cc1	-0.6	0.4	-3.7	0.0	nt	nt
Brc1ccc(CN2CCC(N3CCCCC3)CC2)cc1	41.8	-0.6	-8.4	-0.4	nt	nt
CCOC(=O)CSc1nc2c(c(=O)n1C1CCOC(C)(C)C1)C1(CCCCC1)Cc1ccccc1-2 (centres undefined)	6.7	-0.5	9.0	0.3	nt	nt
CCOC(=O)c1c(-c2ccc(OC)cc2)csc1NC(=O)CN1CCOCC1	70.8*	-0.7	-9.1	0.0	-1.8	9.6
Nc1nc(CN2CCOCC2)nc2cc(Cl)ccc12	12.4	-0.2	5.4	0.0	nt	nt
O=[N+]([O-])c1ccc2nc(CSc3nnnn3C3CCCCC3)[nH]c2c1	11.9	-3.0	6.5	0.1	nt	nt
COc1ccc(CN2CCN(CCCc3ccccc3)C(CCO)C2)c(O)c1 (centres undefined)	3.5	-0.3	6.2	0.5	nt	nt
CS(=O)(=O)N(CC(=O)N1CCN(Cc2ccc3c(c2)OCO3)CC1)c1ccc(F)cc1	74.9*	0.3	2.2	0.1	-5.4	-1.7
Oc1c(Cl)cc(CN2CCCCC2)c2cccnc12	109.7*	1.2	83.2*	-1.0	109.7*	100.6*
COc1ccc(C2Nc3ccccc3NC3=C2C(=O)NC3)cc1 (centres undefined)	9.4	-1.7	-60.9	0.1	nt	nt
O=C(NCCN1CCOCC1)c1cccc(-c2ccccc2)c1	75.5*	0.1	-4.9	-0.1	11.3	5.7
O=C(c1cccnc1)N1CCN(Cc2ccc(Br)cc2)CC1	69.5*	3.2	6.5	-0.5	-4.9	-4.4
CCN1/C(=C/c2ccc3ccc(C)cc3[n+]2C)Sc2ccccc21	20.3	1.8	89.5*	-0.5	nt	nt
CCOc1ccc(/C=C(/C(=O)c2cc(OC)c(OC)c(OC)c2)c2nc3ccccc3o2)cc1	-2.4	0.8	-3.1	-0.2	nt	nt
CCOC(=O)c1c(NC(=O)c2ccc(C)cc2)sc(C(=O)Nc2ccccc2)c1C	-3.9	0.8	-7.3	0.6	nt	nt
COc1cc(N)c2nccc(C)c2c1OC	97.4*	-0.7	-3.6	-0.2	118.6*	59.3*
COc1ccc(-c2nc3n(n2)C(c2ccc(Cl)cc2)C(C(N)=O)=C(C)N3)cc1 (centres undefined)	-9.8	-0.2	-4.1	-0.1	nt	nt
Cc1ccc(Cl)cc1NC(=O)CC(NCc1ccccn1)C(=O)O (centres undefined)	101.4*	-0.5	-2.3	-0.3	87.2*	100.3*
O=C(c1ccco1)N1CCN(Cc2ccccc2[N+](=O)[O-])CC1	75.7*	-0.8	-12.3	0.8	-3.5	-0.8
CC(=O)c1ccc(S(=O)(=O)N(CCCO)Cc2cc3cc(C)c(C)cc3[nH]c2=O)cc1	73.5*	-1.0	-3.4	-0.2	5.3	12.8
CSc1ccc(CN2CCN(CCO)CC2)cc1	80.2*	-0.7	-9.9	-0.1	-1.8	0.4
CCCCn1c(SCC(=O)Nc2ccccc2OC)nc2ccsc2c1=O	57.6*	-1.4	2.2	0.4	-0.6	0.6
COC(=O)c1ccc(CN(C)C2CCN(C)CC2)cc1	57.0*	-0.1	-4.5	0.1	11.1	16.0
Cc1cccc2nc(CN3CCN(c4ccc(F)cc4)CC3)cn12	72.3*	-1.2	0.8	-0.2	-14.1	1.7
O=C(c1csc(-n2cccc2)n1)N1CCN(c2ccccn2)CC1	60.0*	-1.5	1.8	-0.4	14.1	9.3

Screening results from PubChem BioAssay.
